“And” between values parts separate entries of the source, which are not always exact repeats. Identical values can stand only once. Records with an inconclusive call do not appear. Where a call stands in place of a potency, no number is given. Some structures have more than one record in an assay (separate samples or runs), and their calls can disagree. The source made the active and inactive calls. The call rests on the fitted dose curve; in most records, active means well fitted cell-killing curve with a large enough effect in the repeat runs; inconclusive means weak or mixed curves, or effect the other way; inactive means flat fitted curve, though single readings scatter.
assay: qHTS RealTime-Glo MT Cell Viability Assay in HEK293 cells - 32 hour (AID 1224868); settings: RealTime-Glo luminescence; series mostly up to 76.8 µM; activity change, negative = cytotoxic: at the top concentration; further: nearly all actives have a fitted effect of over 50% in size; on activity change, negative = cytotoxic: top concentration of the series differs between compounds
Text: National Center for Advancing Translational Sciences [NCATS]
NIH Chemical Genomics Center [NCGC]
U.S. Environmental Protection Agency [EPA]
National Institutes of Environmental Health Sciences [NIEHS]
National Toxicology Program [NTP]
U.S. Food and Drug Administration [FDA]
Measure of cell viability is critical in the cell-base assay. Analysis of cell viability is necessary for the characterization of cell responses to cytotoxic drugs and environmental stress. A RealTime-Glo MT Cell Viability Assay to monitor cell viability in real time of continues cell culture during 40 hours of compound treatment was used to screen Tox21 10K library compounds in Hek293 cells. The RealTime-Glo MT Cell Viability Assay is a nonlytic, homogeneous, bioluminescent method to measure cell viability in real time using a simple, plate-based method. The assay involves adding NanoLuc luciferase and a cell-permeant prosubstrate to cells in culture. Viable cells reduce the proprietary prosubstrate to generate a substrate for NanoLuc luciferase. This substrate diffuses from cells into the surrounding culture medium, where it is rapidly used by the NanoLuc Enzyme to produce a luminescent signal. The signal correlates with the number of viable cells, making the assay well suited for cytotoxicity studies.
Tox21 Assay Protocol Summary:
The mixture of Hek293 cell suspension and reagents were dispensed at 600cells/6 ul/well in 1536-well tissue culture treated black solid bottom plates using a Multidrop dispenser. After the assay plates were incubated at a 37 C/5% CO2 incubator for 5 hours, 23 nL of compounds dissolved in DMSO, positive and negative controls was transferred to the assay plate by a pintool work station. The plates were incubated at 37 C for 40 hours. The luminescence intensity were measured at 0h, 8h, 16h, 24h, 32h and 40h time points using ViewLux plate reader during compound treatment.
Potency means the concentration at half of the fitted maximal effect.

Compound | Potency | activity change, negative = cytotoxic
c1ccc(OCCOc2ccccc2)cc1 | inactive | –
C=CCNC(N)=S | inactive | –
C#C[C@]1(O)CC[C@H]2[C@@H]3CCC4=CC(=O)CC[C@@H]4[C@H]3CC[C@@]21C | – | -11.7% [at 35.3 µM] (inactive)
FC(F)(F)c1ccc(Cl)c(Cl)c1 | inactive | –
CC(=O)OCC(=O)[C@@]12N=C(C)O[C@@H]1C[C@H]1[C@@H]3CCC4=CC(=O)C=C[C@]4(C)[C@H]3[C@@H](O)C[C@@]12C | inactive | –
CCCCC(CC)COC(=O)CS (stereo not given) | inactive and 17.4 µM (active) | –
CCCCCC/C(C=O)=C\c1ccccc1 | inactive | –
C[C@H]1C[C@@H]2[C@H]([C@@H](O)C[C@@]3(C)[C@H]2CC[C@]3(O)C(=O)CO)[C@@]2(C)C=CC(=O)C=C12 | inactive | –
Cc1ccc2oc(=O)ccc2c1 | inactive | –
C[C@H]1C[C@H]2[C@@H]3CCC4=CC(=O)C=C[C@]4(C)[C@@]3(F)[C@@H](O)C[C@]2(C)[C@@]1(O)C(=O)CO | inactive | –
CN(C)CCCN | inactive | –
COc1ccc2cc([C@H](C)C(=O)O)ccc2c1 | inactive | –
CC1=CC(=O)NS(=O)(=O)O1 | inactive | –
CCCCCCCCCCCCS | inactive | –
O=C(Oc1ccccc1)c1ccccc1 | inactive | –
O=C(O)c1ccc(C(=O)O)cc1 | inactive | –
C=CCOC(=O)c1ccccc1C(=O)OCC=C | – | 7.38% (inactive)
CC(C)c1ccc(S(=O)(=O)O)cc1 | inactive | –
CCCC(C)=O | inactive | –
Nc1ccccc1[N+](=O)[O-] | inactive | –

Compound | Potency | activity change, negative = cytotoxic
O=c1[nH]nnc2ccccc12 | inactive | –
CCc1ccc(CCOc2ccc(CC3SC(=O)NC3=O)cc2)nc1 (stereo not given) | – | -18.4% [at 35.3 µM] (inactive)
C#CCN(C)Cc1ccccc1 | inactive | –
O=C(O)c1ccc2c(c1)C(=O)OC2=O | inactive | –
CC1CCC(C(C)C)C(O)C1 (stereo not given) | inactive | –
COc1ccc(NC(C)=O)cc1N | inactive | –
CCCCCC(N)=O | inactive | –
C=C(C)C(=O)OCCOCCOCCOC(=O)C(=C)C | inactive | –
CCCCCCCCCCCCc1ccccc1 | inactive | –
O=C(O)CCCCCCCCCCC(=O)O | inactive | –
O=c1[nH]c(=O)n([C@H]2CCCO2)cc1F | inactive | –
O=C1CCC(N2C(=O)c3ccccc3C2=O)C(=O)N1 (stereo not given) | inactive | –
N[C@@H](Cc1cc(I)c(Oc2cc(I)c(O)c(I)c2)c(I)c1)C(=O)O | inactive | –
COCCCOc1ccnc(CS(=O)c2nc3ccccc3[nH]2)c1C (stereo not given) | 9.74 µM (active) and inactive | –
Oc1cccc2ccccc12 | inactive | –
CCCCC(CC)COC(=O)C(C#N)=C(c1ccccc1)c1ccccc1 (stereo not given) | – | -26.9% [at 35.3 µM] (inactive)
CC(=O)Nc1ccccc1 | inactive | –
CC[C@H](C)C(=O)O[C@H]1C[C@@H](C)C=C2C=C[C@H](C)[C@H](CC[C@@H]3C[C@@H](O)CC(=O)O3)[C@H]21 | inactive | –
CC(=O)Nc1cccc(O)c1 | inactive | –
CCN(CC)c1ccc(C(=O)c2ccccc2C(=O)O)c(O)c1 | inactive | –
